In the library only some 7.9% were active in any assay of this set; here they are far more common.
M1 antag: blocks the rat M1 muscarinic receptor response to acetylcholine | CHO-M1 cells, Fluo-4 calcium, ACh EC80 antagonist mode; active compounds read low | AID 628 | B-score at 10 µM | actives 3.4% (n = 64,000);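 active means calcium fluorescence response, raw or row-and-column corrected B-score, differing from the plate sample mean either way at a set confidence level, mostly lower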
M1 agonist: M1 muscarinic receptor agonism. CHO-M1 cells, Fluo-4 calcium fluorescence, agonist mode; active compounds read high. B-score at 10 µM. actives 3% (n = 64,000). AID 626;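 active means fluorescence rise, raw or as B-score row- and column-corrected plate score, outside the 99.7% band of its plate's samples, either direction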
PLAP activator: activates human placental alkaline phosphatase; activation fold at 20 µM; AID 696; purified PLAP enzyme, luminescent substrate read-out; active compounds read high; P05187; actives 1.2% (n = 96,000); in the data active means activation fold above about 2
Target sequence (P05187 whole entry, looked up): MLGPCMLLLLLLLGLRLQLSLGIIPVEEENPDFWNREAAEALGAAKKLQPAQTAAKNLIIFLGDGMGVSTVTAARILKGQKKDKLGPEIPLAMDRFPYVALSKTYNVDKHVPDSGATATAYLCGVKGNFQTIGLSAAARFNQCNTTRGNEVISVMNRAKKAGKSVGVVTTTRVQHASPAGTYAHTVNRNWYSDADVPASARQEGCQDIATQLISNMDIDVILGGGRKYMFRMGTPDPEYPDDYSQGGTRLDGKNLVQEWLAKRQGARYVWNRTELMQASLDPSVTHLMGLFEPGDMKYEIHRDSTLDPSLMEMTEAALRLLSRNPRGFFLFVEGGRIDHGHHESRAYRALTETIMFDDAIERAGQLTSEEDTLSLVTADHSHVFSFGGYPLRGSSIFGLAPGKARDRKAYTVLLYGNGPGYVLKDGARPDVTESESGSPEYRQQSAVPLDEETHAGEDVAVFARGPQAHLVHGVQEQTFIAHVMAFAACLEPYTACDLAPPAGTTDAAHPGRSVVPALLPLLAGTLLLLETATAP
Cav3 T inh: inhibitors of human Cav3.2 T-type calcium channel. Cav3.2-expressing cells, Fluo-4 calcium fluorescence FDSS; active compounds read low. O95180. actives 4% (n = 100,000). B-score at 10 µM;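 active means single-dose well whose peak fluorescence ratio is a statistical outlier from its plate by either plate-standardised score or position-corrected B-score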
HER2 expr 66K: lowers expression of human Her2 kinase; P04626; SKBR-3 HER2 protein level, AlphaScreen, 18-24 h; active compounds read low; HER2 level % of control, % at 10 µM; actives 0.69% (n = 65,000); AID 645;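 active means HER2 level under 5% of the carrier-only control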;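 further: 100% = DMSO carrier and 0% = 500 nM PU-H71 HSP90 inhibitor; lower value means stronger loss of Her2 protein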
* = called active by the depositor; . = no result given.

SMILES	M1 antag	M1 agonist	PLAP activator	Cav3 T inh	HER2 expr 66K
CCN1C(=O)N(S(=O)(=O)c2ccc(C)cc2)[C@@H](c2ccccc2)C(C(=O)OC)=C1C	.	.	.	-0.75	.
COc1ccc(OC)c(NC(=O)CN(c2ccc(C(C)C)cc2)S(=O)(=O)c2c(C)noc2C)c1	0.17	0.018	1.5	-4.5*	82
CCSc1nnc(-c2cccc(S(=O)(=O)N(CC)CC)c2)n1Cc1ccccc1	-1.6	10*	1.5	-2	73
COC(=O)C1=C(N)Oc2cc(C)n(CC3CCCO3)c(=O)c2C1c1ccc(Cl)cc1 (centres undefined)	1.6	0.69	1.4	-3.1*	102
N#Cc1nc(COc2ccc(Br)cc2)oc1NCCCn1ccnc1	0.11	-0.43	2.2*	.	125
COC(=O)c1nc2n(n1)C(c1cc(OC)ccc1OC)C(C(=O)OC1CCCCC1)=C(C)N2 (centres undefined)	-1.2	1.7	1.1	-4.8*	102
COc1ccc(C2CC2/C(=N/OC(=O)c2cccs2)c2ccccc2)cc1 (centres undefined)	.	.	1	-6*	.
Cc1cc(C)c(C)c(S(=O)(=O)NCc2ccc(C(=O)N3CCCCC3)cc2)c1C	.	.	.	0.57	.
COc1ccc(/C=N/NC(=O)Cc2csc(Nc3cccc(C(F)(F)F)c3)n2)cc1C	.	.	1	-3.9*	.
Cc1oc2nc(SCC(=O)NCCCO)nc(N)c2c1C	.	.	0.9	0.12	.
COc1ccc(N(CC(=O)Nc2ccc(C)c(C)c2)S(=O)(=O)c2c(C)n[nH]c2C)cc1	0.53	0.2	2.1*	.	77
CC(=O)N1CCC(N(C(=O)Nc2ccc(C)c(C)c2)C2CCCC2)CC1	3*	1.5	1	0.065	126
CCc1ccccc1NC(=O)CN1C(=O)C2CCCN2c2ncc(Cl)cc21 (centres undefined)	-0.12	1.3	1.5	-3.2	80
CCOc1c(Br)cc(C2NS(=O)(=O)N=C3CCCCCN32)cc1OC (centres undefined)	-0.42	0.14	1	1.3	106
COc1cccc(N2C(=O)N(c3ccccc3)C3CS(=O)(=O)CC32)c1 (centres undefined)	0.44	0.11	1	0.56	71
Cn1c(=O)c2c(nc(NCc3ccc4c(c3)OCO4)n2Cc2ccccc2)n(C)c1=O	0.85	-1.5	1.5	-6*	91
COC(=O)C1=C(C)NC2=C(C(=O)CCC2)C1c1cn(Cc2ccc(Br)cc2)nc1-c1ccccc1 (centres undefined)	.	.	1.6	-7.3*	.
O=C(O)C1=C[C@H](c2csc3ccccc23)C[C@H](OCCCCO)O1	.	.	.	-0.25	.
CCOc1ccccc1NC(=O)N1CCCC1C(=O)Nc1ccc(-n2cnnn2)c(C)c1 (centres undefined)	-0.16	0.36	1.2	0.13	.
Cn1c(-c2ccc3c(c2)OCO3)cnc1NC(=O)CCC(=O)NCCc1ccccc1	0.56	-0.17	1.4	-2	79
O=C(Cn1cc(C(=O)c2cccs2)c2ccccc21)NCc1ccc2c(c1)OCO2	0.036	1.3	0.7	-3	89
CC(C)C(C(=O)Nc1sc2c(c1C#N)CCCCC2)N1C(=O)c2ccccc2C1=O (centres undefined)	.	.	1.1	-8.7*	.
Cc1nn(C(C)C(=O)NNC(=S)Nc2ccc(Cl)cc2)c(C)c1[N+](=O)[O-] (centres undefined)	.	.	2.4*	-2.2	.
Cc1nc(SC2CC(=O)N(c3cc(Cl)cc(Cl)c3)C2=O)nc2c1CCCC2 (centres undefined)	.	.	1.5	-0.026	.
O=C(N/N=C1\CCCc2ccccc21)c1ccc([N+](=O)[O-])cc1Cl	.	.	1	0.12	.
SMILES	M1 antag	M1 agonist	PLAP activator	Cav3 T inh	HER2 expr 66K
COc1c(Cl)ccc(Cl)c1C(=O)OCC(=O)O	.	.	0.9	0.48	94
COCCCNC(=O)C(C#N)c1nc2ccccc2nc1N1CCN(Cc2ccccc2)CC1 (centres undefined)	-0.021	2.8	1.2	-9*	93
Cc1cccc(C(=O)N=c2c(C#N)cc3c(=O)n4cccc(C)c4nc3n2Cc2ccco2)c1	.	.	1.6	-1.9	.
COc1ccc(-n2nnc3c(SCC(=O)NCC4CCCO4)ncnc32)cc1 (centres undefined)	-0.8	0.77	1.1	.	-0.9*
CC(CNC(=O)c1cc(Cl)ccc1[N+](=O)[O-])NC(=O)c1cc(Cl)ccc1[N+](=O)[O-] (centres undefined)	.	.	0.9	-0.4	.
Cc1nc(Nc2nc3ccccc3o2)nc2c1CCC2	-0.54	1.5	2.7*	0.053	113
COc1ccc(CCNc2nc(N3CCCCC3)nc(N3CCCCC3)n2)cc1OC	0.15	-0.18	1.5	-6.7*	57
COc1ccc(-c2cnc(SCC(=O)Nc3nc(C(C)(C)C)cs3)n2Cc2ccco2)cc1	.	.	.	-5.7*	.
O=C1NC(=O)C(CC(=O)N(Cc2ccco2)C2(C(=O)NC3CCCC3)CCCCC2)N1 (centres undefined)	-0.094	0.48	1.3	.	120
Cc1ccc(Cl)cc1N1CCN(Cc2nnnn2Cc2ccco2)CC1	-0.65	0.11	1.6	-6.7*	91
Cc1cc(C)nc(SCC(=O)Nc2ccc(S(=O)(=O)N3CCCCC3)cc2)n1	.	.	2.1*	.	.
Cc1cc(C)c2nc(NC3=NCN(CCN4CCOCC4)CN3)nc(C)c2c1	0.59	-1.2	1.3	.	102
O=C(N/N=C1\CCCc2ccccc21)c1ccccc1[N+](=O)[O-]	.	.	.	-0.046	.
Cc1ccc(SCC(=O)Nc2cccc(-c3nnc(-c4ccco4)o3)c2)cc1	.	.	0.8	0.0021	.
CCC(=O)N1CCN(CCN=Cc2c(O)n(C3CCCCC3)c(=O)n(C3CCCCC3)c2=O)CC1	-0.9	-1.2	.	.	37
CSCSC1=C(C#N)C(c2ccc(Cl)cc2)C(C(C)=O)=C(C)N1 (centres undefined)	0.5	-0.022	1.1	-5.5*	136
CCOc1ccc(NC(=O)CC2C(=O)N(c3cccc(OC)c3)C(=O)N2C(C)C)cc1 (centres undefined)	.	.	.	0.015	.
CC(C)C(c1nnnn1C1CCCC1)N1CCCc2ccccc21 (centres undefined)	-1.2	-0.99	.	-3.9*	106
COc1cccc(NC(=O)CN(c2cccc(C(F)(F)F)c2)S(C)(=O)=O)c1	.	.	1.1	.	78
O=C(CSc1nnc(-c2ccc(Br)cc2)n1C1CCCCC1)N1CCCC1	-0.41	0.21	.	0.78	108
Cc1cc(C)n(CCc2nc3c4ccccc4nc(SCc4ccc(C#N)cc4)n3n2)n1	-0.39	-0.99	.	.	116
CCOc1cccc(NC(=O)C2CC(=O)N(C)C(=Nc3cccc(F)c3)S2)c1 (centres undefined)	.	.	0.9	-4.7*	96
O=C(CN(CC1CCCO1)C(=O)CNS(=O)(=O)c1ccc(Cl)cc1)NCCc1ccccc1 (centres undefined)	.	.	1	-2.1	.
O=C1Nc2ccccc2C12OCC(COc1ccc(Cl)cc1)O2 (centres undefined)	-0.16	0.4	0.8	-5.4*	101
CCn1cc(C(=O)OCc2ccccc2)c(=O)c2ccc(C)nc21	-0.097	1.2	0.7	-0.022	81
O=S(=O)(NCCSc1ccccc1)c1ccc(F)cc1	-1	0.068	0.8	-5.7*	100
CS(=O)(=O)N(CC(=O)NCc1ccco1)c1ccc(Cl)c(C(F)(F)F)c1	0.019	-0.41	1	-2	112
CC(=O)c1cccc(NC(=O)Cc2cccs2)c1	0.63	-0.68	1	1.3	107
Cc1nnc(N/N=C/c2cc([N+](=O)[O-])c(N3CCC(C)CC3)cc2N2CCC(C)CC2)n1N	.	.	1.6	-6.7*	.
CCCn1c(NCc2c[nH]c3ccccc23)nc2ccccc21	.	.	0.7	-5.9*	.
